# Data published in PubChem BioAssay (Tox21).
# Inconclusive results are not listed. Entries that show only a call come without a potency. Active and inactive are the calls of the source. Calls follow the shape of the dose curve; as a rule, active = well fitted inhibition curve with a large enough effect in the signal ratio in the repeat runs (not every such curve was filed as active); inconclusive = weak or mixed curves, or effect the other way; inactive = no such curve, though single readings can be large or run the other way; the % refers to the signal ratio.
# Target: Glucocorticoid receptor (Homo sapiens) (UniProt P04150)
# Sequence (P04150 whole entry, looked up): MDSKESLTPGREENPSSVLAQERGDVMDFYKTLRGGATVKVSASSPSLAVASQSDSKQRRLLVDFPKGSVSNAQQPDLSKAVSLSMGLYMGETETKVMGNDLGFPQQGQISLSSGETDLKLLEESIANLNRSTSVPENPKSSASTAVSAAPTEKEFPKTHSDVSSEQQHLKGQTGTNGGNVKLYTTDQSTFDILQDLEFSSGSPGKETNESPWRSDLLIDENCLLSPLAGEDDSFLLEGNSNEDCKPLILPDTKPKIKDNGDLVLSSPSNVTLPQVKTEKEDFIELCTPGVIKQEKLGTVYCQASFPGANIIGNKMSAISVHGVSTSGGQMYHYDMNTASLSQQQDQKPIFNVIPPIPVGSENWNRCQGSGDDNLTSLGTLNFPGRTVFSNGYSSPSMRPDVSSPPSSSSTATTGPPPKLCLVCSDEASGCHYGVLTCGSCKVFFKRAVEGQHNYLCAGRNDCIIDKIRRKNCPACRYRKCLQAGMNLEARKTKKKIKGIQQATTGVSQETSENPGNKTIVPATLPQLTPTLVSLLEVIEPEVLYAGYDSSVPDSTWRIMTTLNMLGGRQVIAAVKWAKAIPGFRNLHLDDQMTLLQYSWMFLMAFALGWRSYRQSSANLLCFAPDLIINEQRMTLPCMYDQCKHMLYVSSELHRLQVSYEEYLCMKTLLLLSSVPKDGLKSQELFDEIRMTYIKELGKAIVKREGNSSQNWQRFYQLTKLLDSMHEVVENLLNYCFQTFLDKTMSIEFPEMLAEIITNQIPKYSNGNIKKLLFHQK
# Assay: qHTS assay to identify small molecule antagonists of the glucocorticoid receptor (GR) signaling pathway (AID 720692)
# Conditions: GR-bla HeLa, beta-lactamase FRET ratio, dexamethasone-stimulated, 18 h; series mostly up to 58.5 µM
# In short: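 Cells plated, rested 4 h at 37 C/5% CO2; compounds in DMSO pin-transferred; dexamethasone added to 5 nM final; 18 h at 37 C; B/G FRET substrate added, 2 h room temperature; fluorescence measured.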
row,SMILES,Potency
1,CN(C)CCN(C)CCN(C)C,inactive
2,Cc1ccc(C(=O)Nc2ccc(S(=O)(=O)O)c3cc(S(=O)(=O)O)cc(S(=O)(=O)O)c23)cc1NC(=O)c1cccc(NC(=O)Nc2cccc(C(=O)Nc3cc(C(=O)Nc4ccc(S(=O)(=O)O)c5cc(S(=O)(=O)O)cc(S(=O)(=O)O)c45)ccc3C)c2)c1,inactive
3,CC1=NS(=O)(=O)c2cc(Cl)ccc2N1,inactive
4,CCOC(=O)CCC(=O)OCC,inactive
5,CC1(C)[C@@H]2CC[C@@]1(C)[C@H](O)C2,inactive
6,CCCC(C)C(=O)OCC (stereo not drawn),inactive
7,CCOC(=O)COc1cc(-n2ncc(C(F)(F)F)c(C)c2=O)c(F)cc1Cl,inactive
8,CC(C)CCCO,inactive
9,CC(=O)N1C[C@H](O)C[C@H]1C(=O)O,inactive
10,O=S(=O)(O)c1cccc2c(S(=O)(=O)O)cccc12,inactive
11,C=CN1CCCCCC1=O,inactive
12,C[N+]1(C)[C@@H]2CC(OC(=O)[C@H](CO)c3ccccc3)C[C@H]1[C@@H]1O[C@@H]12 (stereo partly drawn),inactive
13,CCCCCCCCCCCCSC,inactive
14,C=CCOCC(O)CO (stereo not drawn),inactive
15,CC1=CCC(O)(C(C)C)CC1 (stereo not drawn),inactive
16,CCOC(=O)COC(=O)c1ccccc1C(=O)OCC,inactive
17,CC[C@H]1OC(=O)[C@H](C)[C@@H](O[C@H]2C[C@@](C)(OC)[C@@H](O)[C@H](C)O2)[C@H](C)[C@@H](O[C@@H]2O[C@H](C)C[C@H](N(C)C)[C@H]2O)[C@](C)(OC)C[C@@H](C)C(=O)[C@H](C)[C@@H](O)[C@]1(C)O,inactive
18,C=CC(C)(CCC=C(C)C)OC(=O)CC (stereo not drawn),inactive
19,CC(=O)c1ccc2ccccc2c1,inactive
20,O=C(O)c1cc(C(=O)O)cc(C(=O)O)c1,inactive
21,CCC(=O)OCc1ccccc1,inactive
22,CC(C)C1CCC(O)CC1 (stereo not drawn),inactive
23,COc1cc(C(=O)OC(COCCC(C)C)CN2CCOCC2)cc(OC)c1OC (stereo not drawn),inactive
